Data as given in PubChem BioAssay (EPA / NIEHS).
Calls of active or inactive are those of the source. How the source made its calls: active means hit-call score of the fitted dose curve at least 0.9, where 1 is the maximum; inactive means score below 0.9.

Columns and labels:
Conditions in all cases: mRNA level, 48 h; actives raise or lower the signal
[1] = read-out: Nuclear factor NF-kappa-B p105 subunit (Homo sapiens) (UniProt P19838); assay: LTEA_HepaRG_NFKB1: Life Technologies and Expression Analysis (LTEA) Assay for Nuclear Factor Kappa B Subunit 1 (NFKB1) using HepaRG (AID 2283521)
Outline: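 HepaRG, 48 h exposure; 8-pt half-log series from 100 uM in 0.5% DMSO; duplicates. Readout: NFKB1 mRNA by qRT-PCR (Fluidigm arrays), housekeeping-normalized. Gain/loss fit vs DMSO baseline.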

[2] = read-out: Protein phosphatase 2A (PPP2R4), PTPA (gene 5524); assay: LTEA_HepaRG_PPP2R4: Life Technologies and Expression Analysis (LTEA) Assay for Protein phosphatase 2A (PPP2R4) using HepaRG (AID 2283522)
Outline: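 Differentiated HepaRG cells in serum-free induction medium were exposed in duplicate for 48 h to eight concentrations, top 100 uM with half-log dilutions, in 0.5% DMSO. PPP2R4 mRNA was quantified by TaqMan qRT-PCR, normalized to ACTB, GAPDH and POLR2A.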

[3] = read-out: Phosphatase and tensin (PTEN), PTEN (gene 5728); assay: LTEA_HepaRG_PTEN: Life Technologies and Expression Analysis (LTEA) Assay for Phosphatase and tensin (PTEN) using HepaRG (AID 2283523)
Outline: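 Differentiated human HepaRG cells, plated 48 h then switched to serum-free induction medium, were exposed in duplicate for 48 h to eight half-log concentrations up to 100 uM in 0.5% DMSO. PTEN mRNA measured by TaqMan qRT-PCR, normalized to ACTB/GAPDH/POLR2A, bidirectional fit versus DMSO.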

[4] = read-out: solute carrier (SLC22A1), SLC22A1 (gene 6580); assay: LTEA_HepaRG_SLC22A1: Life Technologies and Expression Analysis (LTEA) Assay for solute carrier (SLC22A1) using HepaRG (AID 2283524)
Outline: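 Human HepaRG cells were plated 48 h, switched to serum-free induction medium, then exposed in duplicate for 48 h to 8-point half-log series from 100 uM in 0.5% DMSO. SLC22A1 mRNA measured by qRT-PCR, normalized to ACTB/GAPDH/POLR2A, fitted bidirectionally versus DMSO.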

[5] = read-out: Pyruvate Dehydrogenase Kinase 4 (PDK4), PDK4 (gene 5166); assay: LTEA_HepaRG_PDK4: Life Technologies and Expression Analysis (LTEA) Assay for Pyruvate Dehydrogenase Kinase 4 (PDK4) using HepaRG (AID 2283525)
Outline: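 Differentiated human HepaRG cells, pre-cultured 48 h, were exposed in duplicate for 48 h in serum-free induction medium to eight half-log concentrations up to 100 uM in 0.5% DMSO. PDK4 mRNA was quantified by qRT-PCR, normalized to ACTB, GAPDH and POLR2A, bidirectional fitting versus DMSO.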

[6] = read-out: NAD(P)H dehydrogenase [quinone] 1 (NQO1), NQO1 (gene 1728); assay: LTEA_HepaRG_NQO1: Life Technologies and Expression Analysis (LTEA) Assay for NAD(P)H dehydrogenase [quinone] 1 (NQO1) using HepaRG (AID 2283526)
Outline: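 Differentiated HepaRG cells, plated 48 h and then switched to serum-free induction medium, were exposed in duplicate for 48 h to 8-point half-log concentrations up to 100 uM in 0.5% DMSO. mRNA measured by qRT-PCR, normalized to ACTB, GAPDH, POLR2A; bidirectional fit versus DMSO.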

[7] = read-out: Nuclear factor erythroid 2-related factor 2 (Homo sapiens) (UniProt Q16236); assay: LTEA_HepaRG_NFE2L2: Life Technologies and Expression Analysis (LTEA) Assay for Nuclear factor erythroid 2-related factor 2 (NFE2L2) Transcription Factor using HepaRG (AID 2283527)
Outline: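 Differentiated human HepaRG cells in serum-free induction medium were exposed for 48 h to eight concentrations (top 100 uM, half-log dilutions, 0.5% DMSO), in duplicate. NFE2L2 mRNA was quantified by TaqMan qRT-PCR, normalized to ACTB, GAPDH and POLR2A, with bidirectional fitting versus DMSO.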

[8] = read-out: succinate dehydrogenase complex iron sulfur subunit B (SDHB), SDHB (gene 6390); assay: LTEA_HepaRG_SDHB: Life Technologies and Expression Analysis (LTEA) Assay for succinate dehydrogenase complex iron sulfur subunit B (SDHB) using HepaRG (AID 2283528)
Outline: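 Readout is SDHB transcript level by qRT-PCR, normalised to three housekeeping genes and fitted bidirectionally against 0.5% DMSO vehicle. Human HepaRG cells were treated for 48 h at up to 100 uM.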

[9] = read-out: Signal transducer and activator of transcription 3 (Homo sapiens) (UniProt P40763); assay: LTEA_HepaRG_STAT3: Life Technologies and Expression Analysis (LTEA) Assay for Signal transducer and activator of transcription (STAT3) using HepaRG (AID 2283529)
Outline: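 Differentiated human HepaRG cells in serum-free induction medium were exposed in duplicate for 48 h to eight half-log concentrations up to 100 uM in 0.5% DMSO. STAT3 mRNA was quantified by TaqMan qRT-PCR, normalized to ACTB, GAPDH and POLR2A, and fitted bidirectionally against DMSO.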

[10] = read-out: solute carrier (SLCO1B1), SLCO1B1 (gene 10599); assay: LTEA_HepaRG_SLCO1B1: Life Technologies and Expression Analysis (LTEA) Assay for solute carrier (SLCO1B1) using HepaRG (AID 2283530)
Outline: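 HepaRG, serum-free induction medium, 48 h dosing, 8-pt half-log from 100 uM, 0.5% DMSO vehicle, duplicates. Readout: SLCO1B1 mRNA, qRT-PCR, ACTB/GAPDH/POLR2A normalization; up or down fit vs DMSO.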

Measured: AC50

Chain of Signal transducer and activator of transcription 3 (Homo sapiens) (P40763 whole entry, looked up): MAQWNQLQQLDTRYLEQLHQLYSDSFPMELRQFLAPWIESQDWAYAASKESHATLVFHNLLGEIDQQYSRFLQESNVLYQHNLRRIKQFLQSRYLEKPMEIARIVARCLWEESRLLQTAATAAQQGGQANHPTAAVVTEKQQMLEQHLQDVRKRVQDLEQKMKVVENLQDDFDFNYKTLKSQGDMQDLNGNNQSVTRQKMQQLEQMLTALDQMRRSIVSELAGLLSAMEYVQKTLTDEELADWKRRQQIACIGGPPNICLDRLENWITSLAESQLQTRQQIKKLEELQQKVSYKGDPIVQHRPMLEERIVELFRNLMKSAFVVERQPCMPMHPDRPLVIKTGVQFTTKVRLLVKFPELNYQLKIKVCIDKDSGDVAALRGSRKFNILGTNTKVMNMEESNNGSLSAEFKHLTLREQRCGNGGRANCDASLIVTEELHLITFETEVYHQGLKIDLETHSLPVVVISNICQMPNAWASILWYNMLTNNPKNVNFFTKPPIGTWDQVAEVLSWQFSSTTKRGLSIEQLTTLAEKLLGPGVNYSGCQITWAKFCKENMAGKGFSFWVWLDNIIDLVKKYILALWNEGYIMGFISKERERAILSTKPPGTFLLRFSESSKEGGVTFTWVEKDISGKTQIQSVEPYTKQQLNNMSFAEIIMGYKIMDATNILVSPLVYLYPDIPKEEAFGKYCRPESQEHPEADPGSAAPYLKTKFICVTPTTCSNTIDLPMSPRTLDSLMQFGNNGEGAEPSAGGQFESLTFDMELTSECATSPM
Chain of Nuclear factor NF-kappa-B p105 subunit (Homo sapiens) (P19838 whole entry, looked up): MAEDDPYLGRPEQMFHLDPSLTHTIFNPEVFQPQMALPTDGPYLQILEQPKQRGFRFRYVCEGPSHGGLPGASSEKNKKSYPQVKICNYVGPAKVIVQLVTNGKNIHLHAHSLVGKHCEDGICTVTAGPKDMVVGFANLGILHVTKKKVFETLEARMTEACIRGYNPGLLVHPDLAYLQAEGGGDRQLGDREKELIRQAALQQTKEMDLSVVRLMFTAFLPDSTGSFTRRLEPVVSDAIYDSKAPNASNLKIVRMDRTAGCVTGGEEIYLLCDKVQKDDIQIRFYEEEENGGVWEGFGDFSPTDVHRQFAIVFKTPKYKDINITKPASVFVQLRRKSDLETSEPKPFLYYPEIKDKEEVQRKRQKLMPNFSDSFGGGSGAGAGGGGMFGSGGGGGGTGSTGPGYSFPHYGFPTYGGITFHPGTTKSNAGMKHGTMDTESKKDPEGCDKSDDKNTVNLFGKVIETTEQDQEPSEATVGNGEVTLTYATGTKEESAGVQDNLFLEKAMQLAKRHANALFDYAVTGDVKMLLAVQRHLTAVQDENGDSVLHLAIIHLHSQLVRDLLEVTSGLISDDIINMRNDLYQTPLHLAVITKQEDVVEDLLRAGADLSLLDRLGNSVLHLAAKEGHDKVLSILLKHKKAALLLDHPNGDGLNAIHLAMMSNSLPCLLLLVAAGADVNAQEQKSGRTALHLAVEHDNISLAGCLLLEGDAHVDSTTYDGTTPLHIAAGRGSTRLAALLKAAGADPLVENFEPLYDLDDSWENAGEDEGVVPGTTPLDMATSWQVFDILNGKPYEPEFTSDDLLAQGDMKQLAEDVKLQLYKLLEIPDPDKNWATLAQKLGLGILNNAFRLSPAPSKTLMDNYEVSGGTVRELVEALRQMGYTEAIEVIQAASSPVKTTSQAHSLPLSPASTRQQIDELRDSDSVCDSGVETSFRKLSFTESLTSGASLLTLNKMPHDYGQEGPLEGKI
Chain of Nuclear factor erythroid 2-related factor 2 (Homo sapiens) (Q16236 whole entry, looked up): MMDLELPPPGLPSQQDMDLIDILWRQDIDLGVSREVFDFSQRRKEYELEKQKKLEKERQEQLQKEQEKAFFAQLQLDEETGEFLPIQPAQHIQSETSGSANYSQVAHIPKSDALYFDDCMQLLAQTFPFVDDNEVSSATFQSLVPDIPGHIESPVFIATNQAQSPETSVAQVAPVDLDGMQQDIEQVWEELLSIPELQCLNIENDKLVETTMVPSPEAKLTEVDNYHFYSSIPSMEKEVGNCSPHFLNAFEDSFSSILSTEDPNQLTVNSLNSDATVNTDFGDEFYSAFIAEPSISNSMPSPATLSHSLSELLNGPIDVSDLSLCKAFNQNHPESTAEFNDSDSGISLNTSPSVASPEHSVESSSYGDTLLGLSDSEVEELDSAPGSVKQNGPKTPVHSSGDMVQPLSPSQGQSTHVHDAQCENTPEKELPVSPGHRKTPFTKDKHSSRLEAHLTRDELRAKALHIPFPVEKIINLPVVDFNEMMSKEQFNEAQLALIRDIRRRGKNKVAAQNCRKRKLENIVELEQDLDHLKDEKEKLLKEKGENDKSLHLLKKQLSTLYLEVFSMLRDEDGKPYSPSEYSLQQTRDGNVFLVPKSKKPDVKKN

CC[C@@H]1C[C@H](N(Cc2cc(C(F)(F)F)cc(C(F)(F)F)c2)C(C)=O)c2cc(C(F)(F)F)ccc2N1C(=O)OC(C)C
inactive: [1] | [2] | [3] | [4] | [5] | [6] | [7] | [8] | [9] | [10]

COc1ccc2cc(S(=O)(=O)N[C@H](CC(=O)N[C@H](Cc3ccc(CN4[C@H](C)CCC[C@@H]4C)cc3)C(=O)N(C)C(C)C)c3ccc4c(c3)OCO4)ccc2c1
active: [1] 31.2 µM | [2] 34.3 µM | [3] 15 µM | [4] 26.4 µM | [5] 86.6 µM | [7] 21.8 µM | [8] 22 µM | [9] 12.4 µM | [10] 26.3 µM
inactive: [6]

CCCCOC(=O)c1ccc(O)cc1
inactive: [2] | [3] | [4] | [5] | [6] | [7] | [8] | [9] | [10]

C[C@]12CC[C@@H]3c4ccc(O)cc4CC[C@H]3[C@@H]1CC[C@H]2O
inactive: [2] | [3] | [5] | [6] | [7] | [8] | [9]
active: [4] 71.1 µM | [10] 77.5 µM

COc1cccc([C@H](O)C2CCN(CCc3ccc(F)cc3)CC2)c1OC
inactive: [1] | [2] | [3] | [4] | [5] | [6] | [7] | [8] | [9] | [10]

NC(=O)c1nc(-c2cccc(-c3cc(F)ccc3OCC(F)(F)C(F)(F)F)c2)n[nH]1
active: [1] 82.8 µM | [3] 80.5 µM | [4] 15.8 µM | [6] 78.2 µM
inactive: [2] | [5] | [7] | [8] | [9] | [10]

O=C(O)c1ccccc1-n1cc(C(=O)O)c(=O)c2cc(Nc3c(F)cc(F)cc3Cl)c(Cl)cc21
inactive: [1] | [2] | [3] | [4] | [5] | [6] | [7] | [8] | [9] | [10]

CCCCCCCCN(C)CCCCCCCC
inactive: [1] | [2] | [3] | [4] | [5] | [6] | [7] | [8] | [9] | [10]

OC12N=C(c3ccccc3)SC1Cc1cc(Cl)ccc12 (stereo unspecified)
active: [4] 40.5 µM | [5] 8.96 µM | [9] 0.925 µM | [10] 32.9 µM
inactive: [2] | [3] | [6] | [7] | [8]

O=C(O)Cn1c(=O)n(Cc2ccc(Br)cc2F)c(=O)c2ccc(Cl)cc21
inactive: [1] | [2] | [3] | [4] | [6] | [7] | [8] | [9] | [10]
active: [5] 38.8 µM

CC(C)(C)c1csc(-c2cc3cc(OCc4ccccc4CC(=O)O)ccc3o2)n1
active: [2] 85.2 µM | [3] 80.1 µM | [4] 25 µM | [5] 12 µM | [6] 93.4 µM | [8] 84.8 µM | [9] 91 µM | [10] 50 µM
inactive: [7]

NCc1cccc(C2CCN(C(=O)c3ccc(C#Cc4ccccc4F)o3)CC2)c1
inactive: [1] | [2] | [3] | [6] | [7] | [8] | [9]
active: [4] 92.6 µM | [5] 64.9 µM | [10] 88.5 µM

O=C1O[C@H]([C@@H](O)CO)C(O)=C1O
inactive: [2] | [3] | [4] | [5] | [6] | [7] | [8] | [9] | [10]

CC/C(=C(/CC)c1ccc(O)cc1)c1ccc(O)cc1
inactive: [6] | [10]
active: [2] 85.4 µM | [3] 93.8 µM | [4] 75.7 µM | [5] 80.1 µM | [7] 89.9 µM | [8] 50 µM | [9] 90.8 µM

Oc1ccccc1
inactive: [2] | [3] | [4] | [5] | [6] | [7] | [8] | [9] | [10]

CC(O)CC(C)(C)O (stereo unspecified)
inactive: [1] | [2] | [3] | [4] | [5] | [6] | [7] | [8] | [9] | [10]

CCCCCc1ccc(N)cc1
inactive: [1] | [2] | [3] | [4] | [5] | [6] | [7] | [8] | [9] | [10]

Cc1oc2c(NC(=O)c3c(Cl)cccc3Cl)cccc2c1C(C)(C)O
inactive: [2] | [3] | [6] | [8] | [9]
active: [4] 50 µM | [5] 14.9 µM | [7] 79 µM | [10] 54 µM

Cc1ncc(CO)c(CO)c1O
inactive: [2] | [3] | [4] | [5] | [6] | [7] | [8] | [9] | [10]
